This is a sample that favours compounds with a hit; in the whole collection about 18% have one here.
TDP1 inh = qHTS Assay for Inhibitors of Tyrosyl-DNA Phosphodiesterase (TDP1). Tyrosyl-DNA phosphodiesterase 1 (Homo sapiens), Q9NUW8. recombinant TDP1, AlphaScreen DNA substrate cleavage. Potency, µM (series often up to 130 µM), inactives show at the highest dose activity change, negative = inhibition, most hits filed as inhibitors. 350,000 compounds, 0.28% hits. AID 485290, 2010; note: potency is the fitted concentration of half-maximal effect; % is set by controls: 0 for no effect and ±100 for the full control effect; nearly all actives have a fitted effect of over 40% in size
Target sequence (Q9NUW8 whole entry, looked up): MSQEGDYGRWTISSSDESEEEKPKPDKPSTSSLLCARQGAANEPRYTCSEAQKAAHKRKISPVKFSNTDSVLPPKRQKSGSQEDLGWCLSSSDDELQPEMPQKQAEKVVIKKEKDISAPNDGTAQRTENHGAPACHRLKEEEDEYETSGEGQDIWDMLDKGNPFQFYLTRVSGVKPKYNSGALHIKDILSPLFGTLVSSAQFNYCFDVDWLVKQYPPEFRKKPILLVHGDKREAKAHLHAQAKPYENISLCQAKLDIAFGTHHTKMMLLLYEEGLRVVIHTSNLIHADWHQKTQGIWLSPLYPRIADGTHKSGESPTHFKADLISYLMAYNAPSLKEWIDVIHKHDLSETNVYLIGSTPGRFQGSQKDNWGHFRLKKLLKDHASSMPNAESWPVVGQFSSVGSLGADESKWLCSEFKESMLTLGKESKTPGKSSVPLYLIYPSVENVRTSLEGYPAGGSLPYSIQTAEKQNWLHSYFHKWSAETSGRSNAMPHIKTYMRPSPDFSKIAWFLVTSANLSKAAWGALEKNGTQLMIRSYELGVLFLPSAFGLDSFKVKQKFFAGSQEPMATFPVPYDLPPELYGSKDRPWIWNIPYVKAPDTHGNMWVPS
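Compounds were preincubated with Tdp1 (1 nM final) for 15 min at room temperature before substrate (15 nM final) started a 5 min reaction; beads (10 ug/ml final) were then added for 10 min before AlphaScreen detection.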
DT40 TDP1 no CPT = qHTS for Inhibitors of human tyrosyl-DNA phosphodiesterase 1 (TDP1): qHTS in cells in absence of CPT | Potency, µM (highest dose often 46.2 µM), without a hit: at the top dose activity change, negative = growth inhibition, usual class: inhibitors | DT40 Tdp1-/- hTDP1 cells, no CPT, ATP luminescence, 48 h | 420,000 compounds, 15% hits | AID 686978, 2013; note: potency is the fitted concentration of half-maximal effect; % is set by controls: 0 for no effect and ±100 for the full control effect; nearly all actives have a fitted effect of over 55% in size
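Growth kinetics read by CellTiter-Glo luminescence after ≥48 hr at 37 °C. Cells: DT40 Tdp1-/- stably carrying human TDP1, 400 per well, compound exposure in the absence of CPT (DMSO vehicle).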
HepG2 tox = qHTS for Inhibitors of TGF-b: Cytotox Counterscreen | HepG2 CAGA-GFP viability, ATP luminescence, 18 h | Potency, µM (top dose mostly 46.1 µM), inactives show at the top dose activity change, negative = cytotoxicity, most hits filed as cytotoxic | 410,000 compounds, 0.76% hits; note: potency is the fitted concentration of half-maximal effect
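HepG2 CAGA-GFP cells (1000/well, DMEM with 1% FBS) received compound, then TGF-beta at 500 pg/mL final, and were incubated 18 hours at 37 degrees C. Viability was read by CellTiter-Glo luminescence. Media-only wells were set as complete cell-killing and DMSO as no toxicity.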
IL-1B inflam inh = qHTS for Inhibitors of Inflammasome Signaling: IL-1-beta AlphaLISA Primary Screen; THP-1 LPS/ATP IL-1B secretion, AlphaLISA, 16 h; stronger effect = lower value; activity change, % at 57.5 µM; 360,000 compounds, 4.7% hits; AID 743279, 2014; in the data active = activity change below about -50%; inconclusive = mostly about -30% to -49%; note: % is set by controls: 0 for no effect and ±100 for the full control effect
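THP-1 cells pretreated 1 hr with compounds (up to 57.5 uM final), then stimulated with LPS (250 ng/mL final) plus ATP (1.25 mM final); secreted IL-1B measured by AlphaLISA after 16 hr, decreased signal indicating inhibition.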
TGFb inhibitor = qHTS for Inhibitors of TGF-b; HepG2 CAGA-GFP TGF-b/SMAD3 reporter, GFP fluorescence, 18 h; TGF-beta stimulated, 500 pg/mL final; Potency, µM (top dose mostly 46.1 µM), inactives show top-dose activity, negative = inhibition, hits mostly inhibitors; 410,000 compounds, 1.2% hits; note: potency is the fitted concentration of half-maximal effect; % is set by controls: 0 for no effect and ±100 for the full control effect; nearly all actives have a fitted effect of over 65% in size
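Smad-responsive CAGA-GFP expression was quantified in HEPG2 cells exposed to compounds and 500 pg/mL final TGF-beta for 18 h at 37 degrees C; unstimulated wells defined full inhibition.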
TDP1 cell CPT = qHTS for Inhibitors of human tyrosyl-DNA phosphodiesterase 1 (TDP1): qHTS in cells in presence of CPT; chicken DT40 Tdp1-/-;hTDP1 cells + 20 nM CPT, ATP luminescence, 48 h; Potency, µM (titrated, usually from 46.2 µM), for inactives: top-dose activity change, negative = growth inhibition, most hits filed as inhibitors; 420,000 compounds, 12% hits; AID 686979, 2013; note: potency is the fitted concentration of half-maximal effect; % is set by controls: 0 for no effect and ±100 for the full control effect; nearly all actives have a fitted effect of over 55% in size
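Chicken DT40 Tdp1-/- cells stably complemented with human TDP1 were seeded at 400 cells/well in medium containing 20 nM camptothecin, exposed to pin-transferred compounds, and grown at 37 °C for at least 48 hr. Viability was read as ATP luminescence.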
Starred values were filed as active, the others as inactive; [ ] = another dose, or the depositor's remark. Unless noted, calls come from the whole dose curve; as a rule, active = well fitted curve in the direction sought with a large enough effect; inconclusive = small, poorly fitted or top-dose-only effect, or another doubt; inactive = no such curve, though single readings can be large; an effect the other way counts as inactive or inconclusive.

Screening COC(=O)c1ccc(CSc2nc3ccc(S(N)(=O)=O)cc3[nH]2)cc1 returned TDP1 inh 0%, DT40 TDP1 no CPT 1%, HepG2 tox -26%, IL-1B inflam inh -101*, TGFb inhibitor -29% and TDP1 cell CPT -4%.
O=S(=O)(NCCNc1nc(-c2ccco2)nc2ccccc12)c1ccccc1 was read as TDP1 inh 3%.
`Cc1ccc(/C=C2\SC(=O)N(CCC(=O)N3CCN(C)CC3)C2=O)cc1` gave TDP1 inh 2%, DT40 TDP1 no CPT 23µM*, HepG2 tox -12%, IL-1B inflam inh -14, TGFb inhibitor -10% and TDP1 cell CPT 18µM*.
`Cc1ccccc1OCC(=O)N/N=C/c1cccc(Oc2ccc([N+](=O)[O-])cc2[N+](=O)[O-])c1` gave TDP1 inh 2%, DT40 TDP1 no CPT 21µM*, HepG2 tox -1%, IL-1B inflam inh -96*, TGFb inhibitor inconclusive and TDP1 cell CPT 15µM*.
`Cc1ccc(NC(=O)c2cnc(SCC(=O)Nc3cc(C)on3)n(C)c2=O)cc1` gave TDP1 inh 3%, DT40 TDP1 no CPT -5%, HepG2 tox -13%, TGFb inhibitor -3% and TDP1 cell CPT -12%.
COC(=O)[C@H](CCSC)NC(=O)NC1CC1 was read as TDP1 inh 0%, DT40 TDP1 no CPT -2%, HepG2 tox 138%, IL-1B inflam inh 16, TGFb inhibitor 0% and TDP1 cell CPT -3%.
For CCCC(=O)N1CCN(c2nc3ccc(Cl)cc3s2)CC1 the results were TDP1 inh 1%, DT40 TDP1 no CPT inconclusive, HepG2 tox -16%, IL-1B inflam inh -8, TGFb inhibitor -15% and TDP1 cell CPT inconclusive.
Screening CC(c1ccco1)N(C(=O)COc1ccc(Cl)cc1)c1ccccn1 (centres undefined) returned TDP1 inh -1%, DT40 TDP1 no CPT inconclusive, HepG2 tox -17%, IL-1B inflam inh -9, TGFb inhibitor 11% and TDP1 cell CPT inconclusive.
COc1ccc(OC)c(NS(=O)(=O)c2ccc(SC)cc2)c1 was read as TDP1 inh 0%, DT40 TDP1 no CPT 16µM*, HepG2 tox 1%, IL-1B inflam inh 36, TGFb inhibitor -3% and TDP1 cell CPT 9.2µM*.
CC1=C(c2ccc(C)c(C)c2)S(=O)(=O)N(Cc2ccc(C(=O)Nc3cc(F)ccc3F)cc2)C1=O was read as TDP1 inh 1%, DT40 TDP1 no CPT inconclusive, HepG2 tox 2%, TGFb inhibitor -1% and TDP1 cell CPT -18%.
Screening O=C(c1cccc(Cl)c1)N1CCN(CCCc2ccccc2)CC1 returned DT40 TDP1 no CPT -10%, HepG2 tox -11%, IL-1B inflam inh -2, TGFb inhibitor -6% and TDP1 cell CPT -28%.
O=C(Nc1cc(Cl)ccc1O)C1CC(c2c(F)cccc2Cl)=NO1 (centres undefined) was read as DT40 TDP1 no CPT inconclusive, HepG2 tox 1%, IL-1B inflam inh -20, TGFb inhibitor -27% and TDP1 cell CPT inconclusive.
CN(C)CCCN(C(=O)c1ccc(S(=O)(=O)N2CCCCC2)cc1)c1nc2cc3c(cc2s1)OCO3 was read as TDP1 inh 6%, DT40 TDP1 no CPT inconclusive, HepG2 tox -42%, IL-1B inflam inh -63*, TGFb inhibitor 2% and TDP1 cell CPT 23µM*.
For OC(CN1C2=NCCN2c2ccccc21)c1ccc(Br)cc1 (centres undefined) the results were TDP1 inh 4%, DT40 TDP1 no CPT 21µM*, HepG2 tox -34%, IL-1B inflam inh -62*, TGFb inhibitor 0% and TDP1 cell CPT inconclusive.
Screening CC1=C(C(=O)NC2CCCc3c2cnn3-c2cccc(C)c2C)OCCO1 (centres undefined) returned TDP1 inh 2%, DT40 TDP1 no CPT 8.2µM*, HepG2 tox -25%, IL-1B inflam inh -22, TGFb inhibitor 0% and TDP1 cell CPT 21µM*.
Screening O=C(CCl)NCCCCCCCCCNC(=O)CCl returned TDP1 inh 2%, DT40 TDP1 no CPT 6.5µM*, HepG2 tox -40%, IL-1B inflam inh -90*, TGFb inhibitor inconclusive and TDP1 cell CPT 4.6µM*.
Screening CC(=O)Nc1ccc(SCCN2CC[C@@H](C(C)(C)C)CCC2=O)cc1 returned TDP1 inh 1%, DT40 TDP1 no CPT 13µM*, HepG2 tox 12%, IL-1B inflam inh -18, TGFb inhibitor -7% and TDP1 cell CPT inconclusive.
For Cc1ccc2nc(-c3ccc(NS(=O)(=O)c4ccc(F)cc4)cc3)sc2c1 the results were TDP1 inh -4%, DT40 TDP1 no CPT inconclusive, HepG2 tox -38%, IL-1B inflam inh -103*, TGFb inhibitor inconclusive and TDP1 cell CPT inconclusive.
`COc1ccc(CN(C(=O)c2ccco2)c2ccc(C)c(C)c2)cc1` gave TDP1 inh -4%, DT40 TDP1 no CPT inconclusive, HepG2 tox -24%, IL-1B inflam inh 23, TGFb inhibitor -17% and TDP1 cell CPT inconclusive.
`CCCOc1ccc2oc(=O)c3c(c2c1)CCCN3C(=O)CN1CCN(C(=O)c2ccco2)CC1` gave TDP1 inh 4%.
For CC(C)=CCC[C@](C)(O)C1CC[C@]2(C)[C@@H]1CC[C@@H]1[C@@]3(C)CCC(=O)C(C)(C)[C@@H]3CC[C@]12C (some centres undefined) the results were TDP1 inh 11%.
Screening COc1cc2ccccc2cc1C(=O)NCC(c1cccs1)N(C)C (centres undefined) returned TDP1 inh 5%, DT40 TDP1 no CPT 16µM*, HepG2 tox -15%, IL-1B inflam inh -76*, TGFb inhibitor 14% and TDP1 cell CPT inconclusive.

Screens as filed in PubChem BioAssay.
